Source: PubChem BioAssay AID743286 (National Center for Advancing Translational Sciences (NCATS), 2014)
About 340 (31%) of roughly 1,100 compounds were called active. Inconclusive results (about 40%) are left out. Calls come from the whole dose curve; as a rule, active = well fitted inhibition curve with a large enough effect; inconclusive = small, poorly fitted or top-dose-only effect; inactive = flat fitted curve, though single readings scatter. Only a sample is shown. Where a call stands in place of a potency, no number is given.

molecular target: Phosphatidylinositol 5-phosphate 4-kinase type-2 alpha (Homo sapiens) (UniProt P48426); assay: qHTS for Inhibitors of PI5P4K: Confirmation in Primary Assay; details: PI5P4Kalpha enzyme, ADP-Glo luminescence, 60 min; series mostly up to 76.9 µM; note: nearly all actives have a fitted effect of over 65% in size
Sequence (P48426 whole entry, looked up): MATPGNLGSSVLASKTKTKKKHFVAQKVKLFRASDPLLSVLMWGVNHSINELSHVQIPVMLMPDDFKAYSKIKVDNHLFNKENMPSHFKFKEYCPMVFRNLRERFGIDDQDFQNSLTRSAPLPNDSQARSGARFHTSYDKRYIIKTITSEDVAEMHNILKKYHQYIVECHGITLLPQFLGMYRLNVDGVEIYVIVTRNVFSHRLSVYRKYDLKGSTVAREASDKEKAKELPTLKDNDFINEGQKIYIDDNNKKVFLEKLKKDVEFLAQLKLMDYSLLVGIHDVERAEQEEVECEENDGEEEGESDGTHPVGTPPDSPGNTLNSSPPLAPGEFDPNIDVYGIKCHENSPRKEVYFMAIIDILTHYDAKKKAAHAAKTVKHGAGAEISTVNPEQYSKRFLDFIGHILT
How it was run: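 Hits from a qHTS screen were retested in the same PI5P4Kα ADP-Glo format: 5 microM ATP, HEPES pH 7.4 buffer with CHAPS and EGTA, 60 min room-temperature reaction, single end-point luminescence read.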
Potency is the fitted concentration of half-maximal effect.

| SMILES | Potency |
| --- | --- |
| O=C(COc1ccc2ccccc2c1)Nc1cccc(C(=O)Nc2ccccc2C(=O)O)c1 | 20 µM (active) |
| COC(=O)c1ccccc1NC(=O)CN1CCC(n2nnc3cc(C(F)(F)F)ccc32)CC1 | inactive |
| CC1CCCC(C)N1C(=O)COC(=O)CNC(=O)c1ccccc1 (stereo not given) | inactive |
| Cc1ccc(Nc2nc(NCc3ccco3)c3ccccc3n2)cc1 | 35.5 µM (active) |
| COc1ccc(N2CC(O)=C(c3nc(-c4ccccc4)cs3)C2=N)cc1 | inactive |
| O=c1c2ccccc2cnn1-c1nc2ccccc2[nH]1 | 25.1 µM (active) |
| CCN(CC)CCCCCC(=O)Nc1ccccc1C(=O)Nc1ccccc1 | inactive |
| COc1cc(Cl)c(C)cc1NC(=O)CSc1sc2c(O)cc(=O)[nH]c2c1C#N | 5.01 µM (active) |
| Cc1cc2ccccc2nc1SCC(=O)NC1CCCC1 | inactive |
| O=C(NC1CCC(O)CC1)c1cc(-c2ccco2)nc2ccccc12 (stereo not given) | 12.6 µM (active) |
| CCCCc1c(Cc2ccccc2)ncn1CCc1ccccc1OC | inactive |
| O=C(CSc1n[nH]c(-c2cccnc2)n1)OC1CCCCC1 | inactive |
| CCC(c1nnnn1Cc1ccco1)N(CCc1ccccc1)Cc1cc2ccc(OC)cc2[nH]c1=O (stereo not given) | inactive |
| O=c1[nH]c(N2CCOCC2)cc2ccccc12 | inactive |
| Cc1ccc(-c2cc(C(=O)NCc3ccco3)c3ccccc3n2)o1 | 14.1 µM (active) |
| O=c1c2c3c(sc2[nH]c(=S)n1Cc1ccco1)CCC3 | 7.08 µM (active) |
| Cc1cc(NS(=O)(=O)c2ccc(NC(=O)COc3ccc(Br)cc3)cc2)nc(C)n1 | inactive |
| CN1CCN(C(c2ccc(Br)cc2)c2cc(Cl)c3cccnc3c2O)CC1 (stereo not given) | 15.8 µM (active) |
| CCCNC(=O)C1(C)CCCN(C(=O)c2cc(C)nn2C(C)(C)C)C1 (stereo not given) | inactive |
| CCn1c(SCc2nc3sc(C(=O)O)c(C)c3c(=O)[nH]2)nc2ccccc21 | 12.6 µM (active) |
| CC1(C(=O)NS(=O)(=O)C2CC2)CCN(C(=O)c2ccccc2F)C1 (stereo not given) | inactive |
| COc1cccc(CNc2nc(NC(C)C)nc3ccsc23)c1 | inactive |

| SMILES | Potency |
| --- | --- |
| COc1ccc(CCNC(=O)CNCC(c2ccccc2)N(C)C)cc1OC (stereo not given) | inactive |
| NC(=O)c1c(NC(=O)CN2CCCC2)sc2c1CCCC2 | inactive |
| CC(=O)c1ccc(NC(=O)c2cnn3ccccc23)cc1 | 3.55 µM (active) |
| COc1ccc2c(c1)C=C(CN1CCN(Cc3ccccc3C)C(CCO)C1)CO2 (stereo not given) | inactive |
| Oc1c(C(c2ccccc2)N2CCOCC2)ccc2ccccc12 (stereo not given) | 3.98 µM (active) |
| O=C(CSc1nncn1-c1ccccc1)Nc1ccc(N2CCOCC2)cc1 | inactive |
| CN(C)S(=O)(=O)c1cccc(C(=O)OCC(=O)Nc2sccc2C(N)=O)c1 | inactive |
| OC(c1ccc(Cl)c(F)c1)c1ncc(-c2ccc(Oc3ccccc3)cc2)[nH]1 (stereo not given) | inactive |
| O=C(Nc1ccccc1Cl)c1ccc2nccnc2c1 | inactive |
| CCc1c(C)sc(NC(=O)c2ccoc2C)c1C(N)=O | 12.6 µM (active) |
| NS(=O)(=O)c1cccc(NC(=O)CSc2nnnn2-c2ccccc2)c1 | inactive |
| CCCn1c(=O)c2[nH]c(-c3ccc(S(=O)(=O)O)cc3)nc2n(CCC)c1=O | 14.1 µM (active) |
| O=C(c1ccc2nc(-c3ccco3)c(-c3ccco3)nc2c1)N1CCN(c2ncccn2)CC1 | 12.6 µM (active) |
| Cc1cccc(Nc2nc(NCc3ccco3)c3ccccc3n2)c1 | 35.5 µM (active) |
| N#Cc1c(SCC(=O)Nc2nncs2)sc2c(O)cc(=O)[nH]c12 | 8.91 µM (active) |
| CN1OC[C@@H]2CN3C(=O)N(c4cccc5ccccc45)c4ccccc4[C@@H]3C[C@@H]21 | inactive |
| CC(C)(NC(=O)c1ccccc1)c1nc2ccccc2s1 | inactive |
| O=C(Cc1ccc(S(=O)(=O)N2CCOCC2)s1)Nc1nc2c(s1)CCCC2 | 14.1 µM (active) |
| CC1(C)Cc2cccc(OCC(=O)NCCOc3ccccc3)c2O1 | inactive |
| O=C(COC(=O)c1ccc(NS(=O)(=O)c2cccs2)cc1O)Nc1nc2ccccc2s1 | 20 µM (active) |
| Cc1cc(-c2nc3c4c5c(sc4[nH]c(=O)n3n2)CCC5)c(C)o1 | 15.8 µM (active) |
| COC(=O)CSc1nc(C)cc(C)n1 | inactive |

| SMILES | Potency |
| --- | --- |
| NC(=O)c1ccc(-n2c(CCC(=O)O)ccc2-c2cccs2)cc1 | 3.98 µM (active) |
| CCCCNC(=O)c1ccc2nc(-c3ccco3)c(-c3ccco3)nc2c1 | 12.6 µM (active) |
| CCOC(=O)[C@]12CCCC=C1N(Cc1ccccc1)C(=O)[C@H](CC(=O)NCCCOC)C2 | inactive |
| O=C(O)C1CSC(c2coc3ccccc3c2=O)N1 (stereo not given) | inactive |
| CC(CNC(=O)c1ccc(Br)o1)NC(=O)c1ccc(Br)o1 (stereo not given) | inactive |
| Cc1ccc(NC(=O)c2cccc(C(=O)Nc3ccc(C)cc3C(=O)O)c2)c(C(=O)O)c1 | 8.91 µM (active) |
| COc1cc(C(=O)Nc2scc(-c3ccccc3)c2C(=O)O)cc(OC)c1OC | 12.6 µM (active) |
| O=C(Nc1cccc2cccnc12)c1csc(COCCO)n1 | inactive |
| Cc1ccc2cc(CCl)c(Cl)nc2c1 | inactive |
| Cc1ccc(CSCC(=O)N2CCOCC2)cc1 | inactive |
| O=C(c1ccccc1)c1ccc2nc(-c3ccco3)c(-c3ccco3)nc2c1 | 4.47 µM (active) |
| CC(C)(C)c1ccc(NC(=O)C2=CC=CN3CCS(=O)(=O)N=C23)cc1 | inactive |
| O=C(Nc1ccc2nc(-c3ccco3)c(-c3ccco3)nc2c1)N1CCN(c2ccccn2)CC1 | 11.2 µM (active) |
| O=c1oc2cc(O)ccc2cc1-c1ccc(F)cc1 | inactive |
| Oc1cc2c(cc1C(c1ccc(Cl)c(Cl)c1)N1CCCC1)OCO2 (stereo not given) | 12.6 µM (active) |
| CCOC(=O)N1CCN(C(=O)CCS(=O)(=O)c2ccc3c(c2)CCN3C(=O)CC)CC1 | inactive |
| COc1ccc(C(C(=O)NC2CCCC2)N(C(=O)c2snc(C(N)=O)c2N)c2cccc(O)c2)cc1 (stereo not given) | inactive |
| O=C(Nc1ccc2c(c1)OCCO2)c1ccccc1F | inactive |
| N#Cc1cc(-c2ccccc2)nn1-c1ccccc1 | 10 µM (active) |
| CN(C(=O)c1ccc(Br)o1)C1CCS(=O)(=O)C1 (stereo not given) | inactive |
| CC(=O)NC(c1ccc(C)cc1)c1cc([N+](=O)[O-])c2cccnc2c1O (stereo not given) | inactive |
